# Compounds with a hit are over-represented: about 7.3% of the library has one in this group of screens.
# Luc counter = blocks Kinase-Glo luciferase, a counter-screen artifact; Q27757; Kinase-Glo luciferase, ATP luminescence, 8 min; Potency, µM (highest dose often 38.3 µM), for inactives: at the highest dose activity change, negative = inhibition, most hits filed as inhibitors; 0.28% of 200,000 active; further: on the % scale 0 is the no-effect control and ±100 the full control effect; nearly all actives have a fitted effect of over 60% in size
#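 Inhibition of Kinase-Glo luciferase light generation was assessed at 10 uM ATP in pH 7.2 imidazole buffer, with luminescence measured after eight minutes at ambient temperature.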
# NPC1 promoter act = activates the NPC1 promoter. Huh7 NPC1 promoter luciferase reporter, 24 h. 2.4% of 320,000 active. AID 485313. Potency, µM (doses to about 9.22 µM), for inactives: at the top dose activation, usual class: activators; further: % of control where 0% means no effect; nearly all actives have a fitted effect of over 60% in size
#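 Luciferase expression driven by the NPC1 promoter was measured in stably transfected Huh7 cells after a 24 h compound incubation, using a luciferase reagent and a luminescence read.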
# SMN2 splice up = increases expression of the SMN2 splice variant; HEK293 SMN2-luciferase splicing reporter, luminescence, 30-36 h; AID 1458; Potency, µM (top dose mostly 46.1 µM), for inactives: at the top dose activity change, positive = activation, most hits filed as activators; 2.8% of 210,000 active; further: % of control where 0% means no effect; nearly all actives have a fitted effect of over 55% in size
#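 HEK293 cells carry an SMN2 […]–luciferase reporter in which exon 7 inclusion puts luciferase in frame. Cells were plated 10-12 h before compound addition, then incubated 30-36 h at 37C. ONE-Glo luminescence was read; sodium butyrate at 4.5 mM final served as control.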
# ELG1 genotox = inducers of genotoxicity in HEK293T ELG1-luciferase cells | HEK293T ELG1-luciferase reporter, luminescence, 16 h | Potency, µM (highest dose often 46 µM), inactives show at the top dose activity change, positive = activation, most hits filed as activators | 1.3% of 330,000 active | AID 504466; further: % of control where 0% means no effect; nearly all actives have a fitted effect of over 60% in size
#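 Step 1: seed 2,000 HEK293T ELG1-luciferase cells per well. Step 2: add compound or DMSO, incubate 16 hr at 37 °C. Step 3: ONE-Glo, 30 min at room temperature, read luminescence.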
# FLuc modulator = firefly luciferase modulation, counter-screen for miR-21 project | AID 588342 | purified FLuc, Km substrates, luminescence inhibition | 6.9% of 360,000 active | P08659 | Potency, µM (doses to about 57.5 µM), inactives show at the highest dose activity change, negative = inhibition, hits mostly inhibitors;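 further: plate controls were vehicle for no effect and reference inhibitor for full effect; nearly all actives have a fitted effect of over 55% in size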
# Target sequence (P08659 whole entry, looked up): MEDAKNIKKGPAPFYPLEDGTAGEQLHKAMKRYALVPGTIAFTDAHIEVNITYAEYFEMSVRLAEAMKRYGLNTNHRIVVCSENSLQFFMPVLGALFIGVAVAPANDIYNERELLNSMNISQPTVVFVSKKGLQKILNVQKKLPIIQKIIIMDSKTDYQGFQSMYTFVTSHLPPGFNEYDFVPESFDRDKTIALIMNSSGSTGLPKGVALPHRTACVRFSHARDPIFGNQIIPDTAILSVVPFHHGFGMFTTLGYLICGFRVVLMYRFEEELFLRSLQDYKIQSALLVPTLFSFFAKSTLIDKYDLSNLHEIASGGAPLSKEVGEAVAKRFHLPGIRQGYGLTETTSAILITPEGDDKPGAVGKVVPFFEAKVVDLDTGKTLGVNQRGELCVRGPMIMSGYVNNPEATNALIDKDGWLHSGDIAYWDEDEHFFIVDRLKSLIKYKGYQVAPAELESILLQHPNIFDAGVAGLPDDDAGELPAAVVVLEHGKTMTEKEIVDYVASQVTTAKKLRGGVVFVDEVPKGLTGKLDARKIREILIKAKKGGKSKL
#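 Purified P. pyralis luciferase (10nM final) with 10uM D-luciferin and 10uM ATP (Km levels) in 50mM Tris acetate pH 7.5, 10mM Mg acetate, 0.01% Tween-20, 0.05% BSA; qHTS 6-point titration, ~60 µM downward; luminescence read.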
# Rab9 prom act = activators of Rab9 promoter; AID 485297; Huh7 Rab9 promoter-luciferase reporter, luminescence, 24 h; 2.8% of 320,000 active; Potency, µM (highest dose often 9.22 µM), for the others: at the top dose activation, negative = inhibition, actives largely listed as activators; further: % of control where 0% means no effect; nearly all actives have a fitted effect of over 60% in size
#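 Huh7 cells stably carrying a Rab9 promoter-luciferase reporter, 1500 cells per well in OP-MEM I with 10% FBS, treated with compound 24 hours at 37C. Luciferase activity read by luminescence after 10 minutes with Amplite reagent.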
# * marks the source's active call; other numbers are inactive results; ? = inconclusive; nt = no result given; [ ] = dose if it differs, or a comment. The call rests on the fitted dose curve; in most records, active means well fitted curve in the direction sought with a large enough effect; inconclusive means small, poorly fitted or top-dose-only effect, or another doubt; inactive means no such curve, though single readings can be large; an effect the other way counts as inactive or inconclusive. Potency means the concentration at half of the fitted maximal effect.
SMILES,Luc counter,NPC1 promoter act,SMN2 splice up,ELG1 genotox,FLuc modulator,Rab9 prom act
Cc1ccc(-c2nonc2NC(=O)c2ccco2)cc1C,nt,nt,nt,nt,-0.8%,nt
CN(C)c1ccc(Nc2nc(-c3cccnc3)cs2)cc1,-16.1%,3.55µM*,15.8µM*,1.46µM*,0.426µM*,0.891µM*
Cc1cc(-c2c(C)[nH]n(-c3ccc(Cl)cc3)c2=O)n(-c2ccc(Cl)cc2)n1,0.5%,1.9%,-32.4%,-7.1%,?,-0.2%
C(=N\Nc1ccc2ccccc2n1)/c1ccc2c(c1)OCCO2,?,-22.9%,-77.2%,?,0.0675µM*,-20.0%
CC(=O)c1cccc(NC(=O)CSc2n[nH]c(-c3ccncc3)n2)c1,nt,1.3%,nt,1.8%,?,-12.3%
O=C(c1ccc2oc(CCCc3ccccc3)nc2c1)N1CCCCC1CO (stereo not given),nt,4.47µM*,nt,?,23.9µM*,6.31µM*
Cc1ccc(NC(=S)N(Cc2cccs2)Cc2cc3cc(C)cc(C)c3[nH]c2=O)cc1,1.1%,0.8%,2.5%,0.1%,-19.0%,-1.0%
Cc1cc(C)c2nc(C)cc(N/N=C/c3ccc(O)cc3)c2c1,nt,-20.2%,nt,?,13.5µM*,-4.6%
Cc1ccc(S(=O)(=O)NNC(=O)c2cnn(-c3ccccc3)c2-n2cccc2)cc1,1.7%,-5.4%,9.8%,-3.6%,2.6%,0.7%
Cn1nc(C(=O)Nc2ccccc2N2CCOCC2)ccc1=O,nt,-2.3%,nt,-0.2%,2.5%,-4.1%
O=C(O)c1ccc(NC(=O)c2ccccc2NC(=O)c2cccc(Br)c2)cc1,nt,-1.8%,nt,4.9%,10.7µM*,-2.3%
NN1C(=O)/C(=C\c2ccco2)SC1=S,nt,2.4%,nt,-0.6%,?,11.5%
CC(=O)Nc1ccc(S(=O)(=O)N(C)S(=O)(=O)c2ccc(F)cc2)cc1,10.1%,-2.1%,-17.7%,-3.0%,0.8%,8.7%
Cc1ccc(NC(=O)c2cc(C)nc3ccccc23)c(C)c1,nt,-4.7%,nt,-3.3%,1.2%,0.0%
CCn1ncc(CNC(=O)CCCSc2nc(-c3ccco3)cc(C(F)(F)F)n2)c1C,3.9%,-1.3%,-34.2%,-2.8%,2.3%,-0.7%
Cc1c(C(=O)Nc2ccc(Nc3ccccc3)cc2)cccc1[N+](=O)[O-],nt,-10.0%,nt,-9.2%,-3.1%,-3.0%
CCC(CC)C(=O)N1CCCC(c2nc(-c3cccs3)no2)C1 (stereo not given),0.6%,11.1%,13.7%,-5.1%,2.1%[2.3 µM],3.7%
Cc1cc(C)nc(N/N=C/c2ccc3c(c2)OCCO3)n1,-5.9%,14.0%,22.1%,10.8%,19µM*,?
O=C(NCCOc1ccccc1)c1ccccc1Cl,nt,0.631µM*,nt,4.61µM*,8.49µM*,0.447µM*
CC1CCCCN1C(=O)c1cc(-c2ccc(Cl)c(Cl)c2)on1 (stereo not given),-1.7%,3.98µM*,?,?,12µM*,2.51µM*
C/C(=N/Nc1nc(-c2ccccc2)cc(-c2ccc(F)cc2)n1)c1cccc(N)c1,-4.0%,9.1%,-45.4%,-15.7%,9.53µM*,-0.9%
COc1ccccc1C/C(N)=N/OC(=O)c1cccc([N+](=O)[O-])c1C,2.0%,-4.0%,4.3%,-8.1%,0.8%,-5.1%
N#CCOc1ccc2oc(-c3ccco3)cc(=O)c2c1,-18.5%,8.9%,-19.0%,-5.9%,0.5%,1.6%
COc1ccccc1/C=N/NC(=O)c1cccc(NC(=O)c2ccccc2C)c1,nt,-3.2%,nt,-17.8%,15.1µM*,1.1%
O=C(CCC1CCCC1)Nc1ccccc1-c1ccccc1,1.1%,-4.5%,-10.0%,-1.0%,-5.1%,-0.9%
SMILES,Luc counter,NPC1 promoter act,SMN2 splice up,ELG1 genotox,FLuc modulator,Rab9 prom act
O=C1c2ccccc2C(=O)c2c1ccc(O)c2O,-8.2%,nt,-30.6%,nt,nt,nt
COC(=O)CCC(=O)NNC(=O)c1ccc(Br)cc1,-2.7%,0.1%,3.0%,-0.3%,-2.5%,11.2%
Cc1ccc2oc(-c3ccco3)cc(=O)c2c1,-6.2%,?,?,20.6µM*,9.53µM*,2.82µM*
Cc1ccc2cc(NC(=O)c3ccccc3C)ccc2n1,nt,2.82µM*,nt,?,5.36µM*,3.55µM*
O=C(Oc1cccnc1)c1ccc(Cl)c(Cl)c1,-5.1%,-0.6%,-2.1%,-0.1%,?,0.3%
CCCCc1nnc(NC(=O)C=C(C)C)s1,3.0%,-0.1%,13.9%,-1.7%,-1.6%,3.0%
COc1ccc(/C=N/Nc2ccc(C(=O)O)cc2)c(OC)c1OC,nt,2.82µM*,nt,16.5%,15.1µM*,3.16µM*
COc1ccc(NC(=S)N2CCC(c3ccc(C)cc3)C2)cc1 (stereo not given),nt,-1.1%,nt,6.5%,?,5.3%
O=C(/C=C/Nc1ccccc1O)c1ccco1,nt,0.7%,nt,20.6µM*,2.39µM*,?
C=CCSc1nnc(NC(=O)C2=COCCO2)s1,nt,3.98µM*,nt,?,16.9µM*,2.24µM*
Cc1ccccc1OCC(=O)Nc1ccccc1-c1ccccc1,?,0.891µM*,?,?,4.78µM*,0.891µM*
Cc1cc(C(=O)Nc2nnc(C3CCCCC3)s2)no1,-2.7%,nt,4.3%,nt,?,nt
CCN(CC)c1ccc2cc(-c3nnc(-c4ccncc4)o3)c(=O)oc2c1,0.4%,?,11.2µM*,?,?,?
CCN1CCc2nc(NC(=O)c3ccc4c(c3)OCCO4)sc2C1,-4.3%,?,?,?,10.7µM*,?
CN(C)c1ccc(NC(=O)C(=O)NCCOc2ccccc2)cc1,2.7%,1.1%,8.5%,-2.5%,-2.3%,15.3%
CC(=O)c1ccc(Nc2cc(C)nc3ccccc23)cc1,nt,-31.1%,nt,-2.1%,-0.6%,-4.1%
Nc1nc(CN2CCCCCC2)nc(Nc2ccccc2)n1,-1.2%,7.4%,7.0%,2.3%,0.4%,-2.4%
Cc1ccc(CN2CCN(Cc3ccccn3)CC2CCO)cc1 (stereo not given),-1.6%,-5.7%,-1.0%,0.1%,-3.2%,12.1%

# Screens: PubChem BioAssay, National Center for Advancing Translational Sciences (NCATS)
